The whole screen tested about 44,000 compounds, of which about 340 (0.77%) were called active. A call without a number means that no potency is given here. Not shown: some 5% with an inconclusive outcome. Calls come from the whole dose curve; as a rule, active = well fitted inhibition curve with a large enough effect; inconclusive = small, poorly fitted or top-dose-only effect; inactive = flat fitted curve, though single readings scatter. Only a selection was taken, and actives are over-represented in it overall.
Assay: Acumen qHTS Assay for Inhibitors of the mTORC1 Signaling Pathway in MEF (Tsc2-/-, p53-/-) Cells: Sytravon; note: nearly all actives have a fitted effect of over 50% in size
Conditions: phospho-rpS6 immunofluorescence/PI, 24 h; series mostly up to 38.3 µM
Source text: NIH Molecular Libraries Probe Production Centers Network [MLPCN] NIH Chemical Genomics Center [NCGC] MLPCN Grant: NS059428-01 Assay Submitter (PI): Blenis, John; Hoffman, Greg; Harvard University NCGC Assay Overview: The mammalian target of rapamycin (mTOR) is an intracellular serine/threonine kinase Aberrant regulation of mTOR signaling plays a causative role in a number of human diseases, including cancer, benign tumors such as lymphangioleiomyomatosis (LAM) and Tuberous Sclerosis Complex (TSC), and metabolic diseases such as diabetes and obesity. This project aims to identify inhibitors of ribosomal protein S6 (rpS6) phosphorylation. The phosphorylation of rpS6 is a key event downstream of mTOR activation. The assay uses a phospho-specific antibody of phospho-rpS6 to detect inhibitors of mTOR activation. Mutations in the Tsc1 and Tsc2 genes are the underlying genetic lesions responsible for TSC, causing constitutive activation of the mTORC1 pathway and leading to profound effects on cell metabolism. Aberrant metabolism in cancer has recently received significant attention as a target to develop therapeutic agents in the treatment of cancer.1 As Tsc2-/- cells have lost the ability to respond to energy and growth factor deprivation, these cells are unable to properly down regulate cellular biosynthetic processes in response to metabolic stress, and are thus extremely sensitive to glucose deprivation-induced death.2 A central goal of this project is to explore the unique cell survival and metabolic properties of cells with Tsc1 or Tsc2 by screening for compounds that selectively target the Tsc2-/- MEFs by screening both Tsc2-/- and WT MEF cell lines. We hope to better understand these aspects of TSC physiology in order to exploit them for therapeutic benefit.
NCGC Acumen Assay Protocol Summary: For quantitative high throughput analysis of mTORC1 signaling, we developed a cell-based assay for immuno-fluorescence based detection of rpS6 phosphorylation on the Acumen Explorer that will be used a platform for the primary small molecule screen. Mouse embryonic fibroblasts (MEFs) are cultured in 1536-well plates using DMEM + 10% FBS. Twenty-four hrs after plating, test compounds (solubilized in DMSO) are delivered and incubated with the cells for 24 hrs at 37 degree Celsius. Following the incubation, media with compound is aspirated and the cells are fixed in 4% paraformaldehyde (PFA) containing PBS + 0.2% TX-100. Next, PFA is aspirated, cells are washed two times with PBS plus 0.2% TX-100 and the cells are blocked for 1 hr at room temperature (blocking buffer: LiCOR Blocking Buffer plus 0.2% TX-100). […] Cells are washed two times with PBS plus 0.2% TX-100, and stained with 10 uM propidium iodide (PI) for 20-25 minutes for cell number measurement (1:500 dilution of Hoescht staining is also added for IN Cell imaging). The plates are scanned on the Acumen Explorer laser scanning instrument (TTP Labtech) using the 488nm laser for simultaneous excitation of the Alexa-488 and PI. […] The normalized phospho-S6 staining is calculated as the ratio of the integrated Alexa 488 intensity divided by the integrated PI intensity for the single concentration rapamycin control (7.5 nM) and DMSO columns. […] Inhibition of the pathway is defined based on the normalized phospho-S6 intensity in rapamycin treated cells. Active cells are defined as those with a normalized phospho-S6 staining above this threshold, and each treatment is reported as the % positive cells in the well, where thresholds are defined by selecting wells with the highest and lowest signal and differentiating between the % non-active and % active populations. In addition to the pathway specific phospho-S6 endpoint, the number of PI stained cells from the Acumen is recorded as a measure of cell viability. The primary screen was performed with a MEF cell line in a defined genetic background, Tsc2-/-, p53-/- cell line stably transfected with an empty vector control (Tsc2-/- MEF).
Potency is the fitted concentration of half-maximal effect.

SMILES | Potency
COc1ccc(-c2nnc(SCC(=O)Nc3ccc(C(C)C)cc3)nc2-c2ccc(OC)c(OC)c2)cc1OC | inactive
COc1ccc(-c2noc(CSc3nc4ccc(C)cc4[nH]3)n2)cc1 | inactive
COc1ccc(-c2nnc(SCC(=O)Nc3ccccc3C)o2)cc1OC | inactive
CCc1ccc(C(=O)CC2(O)C(=O)N(CCc3ccccc3)c3ccc(Br)cc32)cc1 (stereo unspecified) | inactive
CCOC(=O)c1ccc(CN(Cc2ccccc2)S(=O)(=O)c2ccc(Cl)cc2)cc1 | inactive
O=C(CCSCc1ccccc1F)N1CCN(c2ccc(Cl)cc2)CC1 | inactive
COc1cccc(C(=O)Nc2nnc(S(=O)(=O)N3CCOCC3)s2)c1 | inactive
Cn1nnnc1SCCCNCc1cccc(OCc2ccc(Cl)cc2)c1 | 18.5 µM (active)
Fc1ccc(Nc2nc(SCc3ccccc3Cl)nc3ccccc23)cc1 | inactive
COc1ccccc1NC(=O)c1sc2nc(C)c(C(=O)Nc3ccc(Cl)cc3)c(-c3ccc(Br)cc3)c2c1N | inactive
COc1cc2nc(SCC(=O)Nc3ccccc3F)n3nc(-c4ccccc4)nc3c2cc1OC | inactive
COc1ccc(N(CC(=O)NCCc2ccc(Cl)cc2)S(=O)(=O)c2c(C)nn(C)c2C)cc1 | inactive
COc1cccc(NC(=O)CN2C(=O)c3ccccc3Sc3ncccc32)c1 | inactive
O=C(NCCCO)C(=O)Nc1c2c(nn1-c1ccccc1)CSC2 | inactive
CCOC(=O)c1c(C)[nH]c(CCC(=O)NCCCN2CCN(c3cccc(Cl)c3)CC2)c1C | inactive
COc1ccc(-c2nn(CC(=O)Nc3ccccc3F)c3c2cnc2ccc(F)cc23)cc1 | inactive
COc1ccc(CNC(=O)c2cc3cccc(OC)c3oc2=O)cc1 | inactive
Cc1ccc(Cn2c(CNC(=O)Cc3cccc(C)c3)nc3cccnc32)cc1 | inactive
CCOc1ccc(-n2c(C)nc3c(cnn3-c3ccc(C)cc3)c2=O)cc1 | inactive
CCN(CC)c1cc(NC2CCCCC2)c2c3c(onc13)-c1ccccc1C2=O | inactive
COc1ccc(C)cc1NC(=O)COCc1cc(-c2cccs2)on1 | inactive

SMILES | Potency
CCOc1ccccc1C(=O)NCC(c1ccc(N(C)C)cc1)N1CCCC1 (stereo unspecified) | inactive
O=C(NCc1ccccc1)c1cc(-c2cccc(Cl)c2)on1 | inactive
COc1cc(NC(=O)Cn2nc(-c3ccc(C)c(C)c3)ccc2=O)cc(OC)c1 | inactive
Cc1c(NC(=O)c2cc(-c3ccc(Br)cc3)on2)c(=O)n(-c2ccccc2)n1C | inactive
COc1ccc(-c2nc3nc(C)cc(C)n3c2Nc2c(C)cccc2C)cc1 | inactive
CCC1CCCCN1C(=O)Cn1c(=O)n(CCCCCC(=O)NCc2ccccc2)c(=O)c2sccc21 (stereo unspecified) | inactive
COc1ccc(-n2c(SCC(N)=O)nc3c(oc4ccccc43)c2=O)cc1 | inactive
Cc1cccc(N2CCN(C(=O)c3ccc4c(c3)CCN4S(=O)(=O)c3ccccc3)CC2)c1C | inactive
CCCCOc1ccc(Cn2c(=O)oc3ccc(C)cc32)cc1OC | inactive
CCOc1ccc(C2C(C(=O)Nc3ccc(Cl)cc3)=C(C)Nc3nc(C(F)(F)F)nn32)cc1 (stereo unspecified) | 5.85 µM (active)
Clc1cccc(-n2ncc3c(NCCc4ccccc4)ncnc32)c1 | inactive
CCOC(=O)C1CCN(C(=O)CSc2c3c(nc4ccc(Cl)cc24)CCCC3)CC1 | 18.5 µM (active)
COc1cc(OC)c(NC(=O)N2CC3CCCN3c3ccccc32)cc1Cl (stereo unspecified) | inactive
CCOc1ccc(-n2c(SCC(=O)NCc3ccccc3)nc3n[nH]c(C)c3c2=N)cc1 | inactive
COc1ccc(Br)cc1CNC(=O)c1cc(=O)[nH]c2ccc(S(=O)(=O)N3CCCC3)cc12 | inactive
COc1ccccc1NC(=O)CSC1=Nc2ccccc2C2=NC(CC(=O)NCc3cccs3)C(=O)N12 (stereo unspecified) | inactive
CCOc1ccc(CNCc2c(C(=O)O)c(C)n(Cc3cccc(OC)c3)c2C)cc1OC | inactive
CCOc1cc(C2C(C(=O)Nc3ccc(OC)cc3)=C(C)Nc3nc(SC)nn32)ccc1O (stereo unspecified) | inactive
CC(C)c1ccc(NC(=O)c2ccc(Cn3nc(N4CCN(c5ccccc5)CC4)ccc3=O)o2)cc1 | inactive
CCOc1ccccc1NC(=O)CSc1ncc(S(=O)(=O)c2ccc(C(C)(C)C)cc2)c(=O)[nH]1 | inactive
Cc1nc2c(c(C)nn2-c2ccccc2)c(C)c1CCC(=O)NCCc1ccc(Cl)cc1 | inactive

SMILES | Potency
COc1ccc(NC(=O)c2ccc3oc(=O)c(S(=O)(=O)c4ccc(F)cc4)cc3c2)c(OC)c1 | inactive
Cc1nn2c(=O)cc(COC(=O)c3ccccc3NC(=O)COc3ccccc3C)nc2s1 | inactive
O=C(C1CCCN(S(=O)(=O)c2cccc3nonc23)C1)N1CCN(c2ccccc2F)CC1 (stereo unspecified) | inactive
CCOC(=O)c1c(C)[nH]c(CCC(=O)Nc2ccc(OC)c(OC)c2)c1C | inactive
COCCNC(=O)CSc1nc(-c2ccccc2)[nH]c1-c1ccc(C)cc1 | inactive
CSc1nc(-c2ccccc2Cl)nc2c1Cc1c(CO)cnc(C)c1O2 | inactive
CCOc1ccc(CCNC(=O)Cn2nc(CC)n3c(cc4sc(CC)cc43)c2=O)cc1OCC | inactive
Cc1nc2ccccn2c(=O)c1NC(=O)c1c(F)cccc1F | inactive
O=C(c1cnn(-c2ccc(F)cc2)c1-n1cccc1)N1CCN(c2ccc(F)cc2)CC1 | inactive
CCOC(=O)c1c(C)[nH]c(CCC(=O)NCCCN2CCN(c3cc(C)ccc3C)CC2)c1C | 13.1 µM (active)
O=C(NCc1ccc2c(c1)CCN2C(=O)c1ccccc1)c1ccccc1 | inactive
CCOc1ccccc1NC(=O)C1=C(C)Nc2ncnn2C1c1ccc(NC(C)=O)cc1 (stereo unspecified) | inactive
COc1cc(NC(=O)c2noc3c2CSc2ccccc2-3)cc(OC)c1OC | inactive
Cc1ccc(C)c(NC(=O)Cn2ccn(-c3ccc(F)cc3)c(=O)c2=O)c1 | inactive
CCOc1cc(C(=O)NCCc2csc3nc(-c4ccc(C)cc4)nn23)cc(OCC)c1OCC | inactive
CC1=C(c2ccc(C)cc2)S(=O)(=O)NC1=NCCCN1CCN(c2cc(C)ccc2C)CC1 | inactive
CCn1c2ccccc2c2cc(NC(=O)COc3ccc(C)cc3C)ccc21 | inactive
CCOc1cc(-c2nnc(SCC(=O)NC3CCCC3)nc2-c2ccc(OC)c(OCC)c2)ccc1OC | inactive
O=C(Nc1ccc2c(c1)OCO2)c1cc(-c2cccc(Cl)c2)on1 | inactive
